Screening results deposited in PubChem BioAssay by several laboratories.
Most compounds without a hit are left out; they make up all but 3.8% or so of the library.
PAFAH2 FP inh: inhibitors of human PAFAH2; inhibition, % at 3.39 µM; actives 0.99% (n = 340,000); recombinant PAFAH2, FP-rhodamine activity probe, fluorescence polarization; AID 492956; Q99487;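 active = inhibition above the mean over all tested compounds plus 3 SD, cut at about 30% in these data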;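 also: inhibitors block probe labeling of enzyme so polarization drops; 0% = enzyme with DMSO and 100% = wells lacking PAFAH2 protein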
M18AAP inhibitor: PfM18AAP enzyme inhibition. recombinant PfM18AAP, H-Glu-NHMec fluorogenic cleavage. inhibition, % at 7.35 µM. actives 1.2% (n = 290,000);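 active = inhibition above the campaign mean inhibition over all tested compounds plus 3 SD, cut at about 28% in these data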;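 also: 0% = plate median of test compound wells and 100% = 2 mM ZnCl2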
PAFAH1B3 FP inh: inhibitors of human PAFAH1B3 | Q15102 | recombinant PAFAH1B3, FP-rhodamine probe, fluorescence polarization | inhibition, % at 3.39 µM | actives 0.28% (n = 340,000) | AID 492972;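 active = inhibition above the screen-wide average of all tested compounds plus 3 SD, cut at about 25% in these data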;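 also: 0% = enzyme with DMSO only and 100% = wells lacking PAFAH1B3 protein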
Target sequence (Q15102 whole entry, looked up): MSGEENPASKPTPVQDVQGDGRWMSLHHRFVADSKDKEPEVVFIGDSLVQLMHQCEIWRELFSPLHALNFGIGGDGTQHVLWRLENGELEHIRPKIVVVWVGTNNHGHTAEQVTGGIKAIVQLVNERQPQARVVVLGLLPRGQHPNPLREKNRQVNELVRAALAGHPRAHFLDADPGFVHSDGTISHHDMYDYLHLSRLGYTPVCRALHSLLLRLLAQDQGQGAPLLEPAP
pPAFAH inh: inhibitors of human plasma PAF acetylhydrolase (pPAFAH); inhibition, % at 3.39 µM; AID 463082; Q13093; recombinant pPAFAH, FP-rhodamine probe fluorescence polarization; actives 1.5% (n = 330,000);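 active = inhibition above the mean inhibition across the screen plus 3 SD, cut at about 25% in these data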;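 also: inhibitors block binding of the rhodamine activity-based probe so polarization drops; 0% = enzyme with DMSO and 100% = wells lacking pPAFAH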
Target sequence (Q13093 whole entry, looked up): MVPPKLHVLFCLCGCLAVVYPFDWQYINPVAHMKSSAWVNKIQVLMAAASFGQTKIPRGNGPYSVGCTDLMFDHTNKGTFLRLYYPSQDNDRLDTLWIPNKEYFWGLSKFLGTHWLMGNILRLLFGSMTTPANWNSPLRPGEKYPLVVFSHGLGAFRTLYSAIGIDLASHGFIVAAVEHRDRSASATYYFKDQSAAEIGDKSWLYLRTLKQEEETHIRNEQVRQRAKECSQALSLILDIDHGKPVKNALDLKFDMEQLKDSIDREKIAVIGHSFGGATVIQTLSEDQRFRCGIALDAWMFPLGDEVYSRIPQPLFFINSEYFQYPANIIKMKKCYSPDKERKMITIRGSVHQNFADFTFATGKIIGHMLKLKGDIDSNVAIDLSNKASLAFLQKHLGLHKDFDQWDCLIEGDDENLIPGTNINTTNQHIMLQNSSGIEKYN
PAFAH1B2 FP inh: inhibitors of human PAFAH1B2; recombinant PAFAH1B2, FP-rhodamine activity probe, fluorescence polarization; inhibition, % at 3.39 µM; actives 1.2% (n = 340,000); AID 492953;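 active = inhibition above the mean of all tested compounds plus 3 SD, cut at about 24% in these data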;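 also: 0% = enzyme with DMSO and 100% = wells lacking PAFAH1B2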
DSG3 Ab inh: human desmoglein-3 autoantibody binding inhibition; P32926; DSG3-coupled beads, scFv-anti-DSG3-GFP binding, flow cytometry; active compounds read low; binding (percent of control), % at 10 µM; actives 0.48% (n = 310,000); AID 588358;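 active = binding more than 3 SD below its plate's average and above zero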;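 also: hits lower antibody fragment binding to DSG3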
* = called active by the depositor; / = no result shown; ! = not active in a repeat.

SMILES | PAFAH2 FP inh | M18AAP inhibitor | PAFAH1B3 FP inh | pPAFAH inh | PAFAH1B2 FP inh | DSG3 Ab inh
CCn1nc(NS(=O)(=O)c2ccc([N+](=O)[O-])cc2)c2cc3cccc(C)c3nc21 | 14.2 | 4.9 | 8.4 | 27.7* | 6.7 | 100.1
CCOC(=O)c1oc2ccccc2c1NC(=O)c1ccc2c(c1)OCO2 | -8.4 | 1.4 | -0.7 | 2.8 | 0.0 | 103.2
O=C1NC(=Nc2ccccc2)S/C1=C\c1cccnc1 | 9.6 | 5.4 | 9.1 | 7.2 | 5.0 | 110.7
O=C(O)c1cc(-c2ccco2)nc2cc3ccccc3cc12 | 3.5 | -11.1 | 14.9 | 25.2* | 4.5 | 111.4
O=C(COC(=O)c1ccccc1Br)NC1CCCCCCC1 | 86.5* | / | 14.4 | 32.0* | 12.3 | 97.3
O=C(COC(=O)C1CCC1)NCc1ccccc1Cl | 17.4 | -4.7 | 9.0 | 0.9 | 1.6 | 107.3
COc1cc(Cl)c(C)cc1NC(=O)CSc1ccc(C)cc1 | -4.5 | 0.0 | 3.2 | 0.4 | 34.0* | 103.6
Cc1ccc([N+](=O)[O-])cc1NC(=O)Cc1cccs1 | 0.5 | 3.8 | 2.0 | 26.6* | -1.9 | 91.2
CN(C(=O)COC(=O)CN1C(=O)c2cccc([N+](=O)[O-])c2C1=O)c1ccccc1 | -3.3 | / | 2.4 | 0.3 | 5.3 | 77.2*
Cc1n[nH]c(=S)n1/N=C/c1c(O)ccc2ccccc12 | 5.4 | 1.8 | 5.3 | 1.0 | 6.2 | 116.7
O=C(Nc1cccc2ccccc12)c1ccc([N+](=O)[O-])cc1 | 1.8 | 8.5 | 2.6 | 3.7 | 1.7 | 117.3
CCCCN(CCCC)C(=O)c1sc2nc(N3CCOCC3)c3c(c2c1N)CCCC3 | / | 31.5* | / | 0.1 | / | 100.4
CC(=O)N1N=C(N)SC1(C)C | -0.7 | -1.1 | 6.5 | 0.7 | 2.2 | 99.5
COc1ccc(NC(=O)c2ccc(CNc3c(NC4CCCCC4)c(=O)c3=O)cc2)c(OC)c1 | -10.4 | -1.4 | -1.5 | 5.1 | -3.1 | -2.5*!
CC(C)N(C(=O)CSc1nc2ccccc2n1-c1ccccc1)C(C)C | -5.4 | -10.2 | -3.0 | 31.5* | 5.4 | 101.4
O=C(COC(=O)c1ccc(F)cc1F)Nc1ccc(S(=O)(=O)N2CCOCC2)cc1 | / | / | / | / | / | 101.5
CC(NC(=O)COC(=O)Cc1cccs1)c1ccc(F)cc1 (centres undefined) | 10.6 | / | 5.9 | / | 5.8 | 97.4
O=C(O)c1ccc(N/N=C/c2cn(Cc3ccc(F)cc3)c3ccccc23)cc1 | 15.4 | 13.8 | 5.3 | 28.9* | 6.0 | 99.3
O=c1cc(-c2ccc(O)c(O)c2)oc2cc(O)cc(O)c12 | 29.6 | / | 39.4* | 21.5 | 34.0* | 97.0
COc1ccc(NC(=O)c2sc3nc(N4CCOCC4)c4c(c3c2N)CCCC4)cc1 | / | / | / | / | / | 104.5
CC1(C(=O)O)Sc2[nH]c(=O)sc2C2c3ccccc3OC(=O)C21 (centres undefined) | -6.5 | 30.2* | 1.2 | 4.5 | 1.0 | 100.7
Oc1ccccc1/C=N/NC(=S)NCCc1ccccc1 | 25.6 | 29.1* | 14.0 | / | 11.1 | 92.3
CCOC(=O)c1ccc(S(=O)(=O)N2CCN(c3ccccn3)CC2)cc1 | -2.9 | 2.6 | 2.5 | 8.3 | -1.5 | /
COc1cccc(-c2nc(SCC(=O)Nc3nc(-c4ccccc4)c(C)s3)[nH]c(=O)c2C#N)c1 | -10.9 | 7.3 | -6.7 | -3.2 | 16.4 | 111.5
CCN(C(=O)CN1CCN(c2ccccc2O)CC1)c1c(N)n(Cc2ccccc2)c(=O)[nH]c1=O | -10.3 | 28.4* | 6.0 | 5.0 | -4.8 | 95.4
SMILES | PAFAH2 FP inh | M18AAP inhibitor | PAFAH1B3 FP inh | pPAFAH inh | PAFAH1B2 FP inh | DSG3 Ab inh
C[C@H](CO)N1C[C@H](C)[C@H](CN(C)C)Oc2ccc(NS(=O)(=O)c3ccc(F)cc3)cc2CC1=O | 1.4 | / | 0.1 | 16.7 | 4.4 | 101.2
O=C(COC(=O)Cc1ccccc1[N+](=O)[O-])NCc1ccccc1Cl | 5.5 | 6.2 | 8.6 | -2.4 | 3.1 | 82.3
CCN1C(=O)/C(=C\c2ccc(-c3ccc([N+](=O)[O-])cc3OC)o2)SC1=Nc1cccc(C(=O)O)c1 | 9.1 | 4.2 | 21.4 | / | 24.2* | 99.2
CCOC(=O)C1CCN(C(=O)c2cc3cc4ccc(OC)cc4nc3o2)CC1 | 1.8 | -2.7 | 2.6 | 3.1 | 0.6 | 98.0
COc1ccccc1CNC(=O)COC(=O)/C=C/c1ccc(OC(F)F)c(OC)c1 | 14.9 | / | 7.7 | 7.9 | -3.2 | 105.4
O=C(COc1ccccc1[N+](=O)[O-])N/N=C/c1ccc(O)c([N+](=O)[O-])c1 | 8.1 | 2.4 | -1.7 | 2.0 | 4.0 | 99.9
COCCn1c(SCCOc2ccccc2)nc2ccccc2c1=O | 5.5 | -0.9 | 8.3 | -1.6 | 3.6 | /
C(=NNc1nnn(Cc2ccccc2)n1)c1ccccc1 | / | / | / | / | / | 99.3
CCC(C)NS(=O)(=O)c1ccc(S(=O)(=O)N(CC(=O)Nc2ccccc2)CC2CCCO2)cc1 (centres undefined) | -2.1 | -3.8 | -5.2 | 31.1* | -3.1 | 96.7
O=C1C=C(Nc2ccccc2C(=O)O)c2ccccc2C1=O | 39.3* | 26.5 | 58.6* | 24.1 | 23.3 | 82.1
O=C(NCCO)c1ccc(Cl)c(Cl)c1 | -3.9 | 3.1 | 2.8 | 0.0 | -5.9 | 107.5
COc1ccc(NC(=O)C23CC4CC(CC(Cl)(C4)C2)C3)cc1S(=O)(=O)N1CCOCC1 | 1.5 | / | 6.7 | 6.7 | 27.0* | 95.0
COc1cc(Br)c(C(=O)c2nccc3cc(OC)c(OC)cc23)cc1OC | 40.0* | 1.1 | 66.6* | 13.9 | 19.9 | 92.5
CN(CC(=O)Nc1ccccc1Br)C(=O)c1cccn1C | -2.8 | / | 6.5 | -4.7 | 0.7 | 105.1
COc1cccc(OCC(=O)NNC(=O)Cc2cccs2)c1 | 9.5 | 1.9 | 4.8 | 0.7 | 3.8 | 98.4
Cc1csc(=O)n1CCC(=O)OCC(=O)Nc1cccc(C#N)c1 | -0.4 | / | 0.5 | 4.8 | 2.1 | 97.5
COc1ccc(N2CCN(Cc3nc4ccsc4c(=O)[nH]3)CC2)cc1 | -0.8 | 1.9 | 5.4 | 0.1 | 1.4 | 101.2
O=C(Nc1cccnc1)Nc1ccc(F)c(Cl)c1 | -4.8 | -2.0 | 7.0 | -2.9 | -1.5 | 100.2
CCOC(=O)c1cc2c(C)nn(-c3ccccc3)c2s1 | -1.7 | 1.4 | 10.7 | 4.1 | 1.4 | -30.2*
O=C(CSc1ccc2nnc(CCNC(=O)c3ccc(F)cc3)n2n1)NCc1ccco1 | -3.2 | 8.4 | 0.7 | -6.7 | -2.7 | 96.4
Cc1ccc(SCCC(=O)NCCSCc2ccccc2C)cc1 | -1.3 | -5.4 | 2.0 | 4.0 | 42.0* | 111.7
CC(C)(C)C(=O)NC(=S)Nc1cc(C(F)(F)F)ccc1N1CCOCC1 | 4.4 | 10.7 | 12.7 | 32.9* | 6.8 | 105.8
O=c1[nH]c(SCc2ccccc2Cl)nc2[nH]ncc12 | -0.8 | 48.1* | 3.5 | 5.2 | 3.5 | 89.9
Cn1c(CC(=O)Nc2ccccc2F)nnc1SCC(=O)NC1CCCCC1 | -7.9 | 4.6 | -0.2 | -2.0 | 3.4 | 110.8
